Experimental data as given in publication PMC7822874, “Chemoprotective antimalarials identified through quantitative high-throughput screening of Plasmodium blood and liver stage parasites” (Scientific Reports, 2021).
Read-outs that look alike come from different tables or passages of the source.

Tested on: P. berghei-ANKA-GFP-LucCON liver stage parasites in HepG2-A16-CD81EGFP cells
Conditions: 48 h

| Compound | % viability (1 µM) | % viability (3 µM) |
| --- | --- | --- |
| COc1ccc(OCCn2cc(C(=O)c3ccco3)c3ccccc32)cc1 [NCGC00101886] | 1.363 | 1.13 |
| COc1cccc(OCCn2cc(C(=O)c3ccco3)c3ccccc32)c1 [MLS000050800] | – | 1.234 |
